Screening results (PubChem)
The list is not random: actives were taken first. Their share in the collection is about 2.6%.
MCL1 BIM primary: inhibitors of MCL1 binding to BIM-BH3, primary screen, biochemical, fluorescence polarization; GST-MCL1 / FITC-Bim-BH3 fluorescence polarization; 320,000 compounds, 0.68% hits; Induced myeloid leukemia cell differentiation protein Mcl-1 (Homo sapiens), Q07820; AID 2057, 2009; inhibition, % at 10.9 µM;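 active = inhibition above the mean inhibition of all tested compounds plus 3 SD, set per campaign, cut at about 40% in these data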;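 note: higher means more loss of mP so more displacement of Bim peptide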
Target sequence (Q07820 whole entry, looked up): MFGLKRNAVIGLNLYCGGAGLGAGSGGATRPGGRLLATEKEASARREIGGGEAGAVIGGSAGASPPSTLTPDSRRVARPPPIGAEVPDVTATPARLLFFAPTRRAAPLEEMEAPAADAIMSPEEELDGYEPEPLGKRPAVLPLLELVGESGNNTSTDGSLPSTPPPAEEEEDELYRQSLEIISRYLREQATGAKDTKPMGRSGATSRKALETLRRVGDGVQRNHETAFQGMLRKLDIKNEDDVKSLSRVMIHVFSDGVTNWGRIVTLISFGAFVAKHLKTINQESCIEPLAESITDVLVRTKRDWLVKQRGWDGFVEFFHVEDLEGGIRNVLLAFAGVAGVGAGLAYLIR
Mcl1-Noxa inh: Mcl-1/Noxa binding inhibitors, primary screen, biochemical, TR-FRET, 1536-well; Induced myeloid leukemia cell differentiation protein Mcl-1 (Homo sapiens), Q07820; TR-FRET Mcl-1/Noxa peptide binding, 2 h; inhibition, % at 21.7 µM; 220,000 compounds, 1.5% hits; AID 1022, 2008;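 active = compounds that cut the protein-peptide binding signal by more than 50% relative to plate controls in a single-dose test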;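 note: His-tagged Mcl-1 with rhodamine Noxa BH3 peptide and terbium anti-His antibody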
Mcl1 Bid PPI: Mcl-1/Bid binding inhibitors, primary screen, biochemical, TR-FRET, 1536-well. Induced myeloid leukemia cell differentiation protein Mcl-1 (Homo sapiens), Q07820. TR-FRET Mcl-1/Bid-Dy647 peptide binding. inhibition, % at 21.7 µM. 220,000 compounds, 0.97% hits. AID 1021, 2008;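 active = compounds that cut the binding signal by more than half at the single screening dose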;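 note: His-tagged Mcl-1 with europium anti-His antibody binding Bid BH3 peptide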
Mcl-1 Bim block: inhibitors of Bim peptide binding to Mcl-1, primary screen, biochemical, bead-based flow cytometry, multiplex. Induced myeloid leukemia cell differentiation protein Mcl-1 (Homo sapiens), Q07820. Bim peptide-Mcl-1 binding. inhibition, % at 10 µM. 190,000 compounds, 0.1% hits. AID 1009, 2008; in the data active = inhibition above about 40%
eIF4E 4G PPI: eIF4E–eIF4G protein interaction inhibitors, primary screen, biochemical, uHTS, TR-FRET, eIF4GI fragment; AID 782, 2007; inhibition, % at 21.7 µM; TR-FRET eIF4E-eIF4GI(517-606) binding, 2 h; 220,000 compounds, 0.37% hits; Eukaryotic translation initiation factor 4E (Mus musculus) + Eukaryotic translation …;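 active = inhibition above about 30%, limit read from the data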
14-3-3 Bad inh: inhibitors of 14-3-3 zeta/Bad binding, primary screen, biochemical, TR-FRET, bovine 14-3-3 zeta. 14-3-3 protein zeta/delta (Bos taurus), P63103. TR-FRET 14-3-3zeta/Dy647-pBad peptide displacement, 1 h. inhibition, % at 21.7 µM. 220,000 compounds, 0.71% hits. AID 781, 2007;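 active = inhibition above about 70%, limit read from the data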
Target sequence (P63103 whole entry, looked up): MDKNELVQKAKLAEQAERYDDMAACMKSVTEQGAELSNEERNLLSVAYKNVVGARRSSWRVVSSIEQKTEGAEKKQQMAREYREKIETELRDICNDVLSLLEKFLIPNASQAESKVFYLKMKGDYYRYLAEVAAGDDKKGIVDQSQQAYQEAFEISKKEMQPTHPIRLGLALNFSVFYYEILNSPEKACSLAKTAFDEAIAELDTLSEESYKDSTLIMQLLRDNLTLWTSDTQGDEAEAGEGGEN
Numbers stand for hits; [ ] = dose if it differs, or a comment.

O=C(NCc1cccnc1)/C(=C\c1ccc(-c2ccc(Br)cc2)o1)S(=O)(=O)c1ccccc1 was read as MCL1 BIM primary inactive, Mcl1-Noxa inh inactive, Mcl1 Bid PPI 52, Mcl-1 Bim block inactive, eIF4E 4G PPI inactive and 14-3-3 Bad inh inactive.
Screening Cc1c(C(=O)NNC(=S)NCc2ccc(Cl)cc2)oc2ccccc12 returned MCL1 BIM primary inactive.
For CN(CC(=O)Nc1ccc(F)c(F)c1F)C(=O)CCCSc1nc2ccccc2[nH]1 the results were MCL1 BIM primary inactive.
O=C(CSc1nnc2c(n1)[nH]c1ccc(F)cc12)NCc1ccc(F)cc1 was read as MCL1 BIM primary inactive.
Nc1ccccc1Nc1ccccc1 was read as MCL1 BIM primary inactive, Mcl1-Noxa inh 52, Mcl1 Bid PPI 75, Mcl-1 Bim block inactive, eIF4E 4G PPI inactive and 14-3-3 Bad inh inactive.
`Cc1nnc(SCc2cc(=O)oc3ccc4ccccc4c23)n1Cc1ccccc1` gave MCL1 BIM primary inactive, Mcl1-Noxa inh inactive, Mcl1 Bid PPI 71.4, Mcl-1 Bim block inactive, eIF4E 4G PPI inactive and 14-3-3 Bad inh inactive.
Screening CC12CC3(C)CC(C)(C1)CC(C(=O)NC(=S)N1CCCC1)(C2)C3 returned MCL1 BIM primary inactive, Mcl1-Noxa inh inactive, Mcl1 Bid PPI inactive, Mcl-1 Bim block inactive, eIF4E 4G PPI 31.8 and 14-3-3 Bad inh inactive.
CN(C)c1ccc(N2CC(C)(C)C2=O)cc1 was read as MCL1 BIM primary inactive, Mcl1-Noxa inh 63, Mcl1 Bid PPI inactive, Mcl-1 Bim block inactive, eIF4E 4G PPI inactive and 14-3-3 Bad inh inactive.
`CC(C)(C)c1cc(C(=O)N/N=C/c2ccc(-c3ccccc3[N+](=O)[O-])o2)n[nH]1` gave MCL1 BIM primary 42.3.
Screening N#C/C(=C(/O)c1ccc(Cl)c([N+](=O)[O-])c1)c1nc2ccccc2[nH]1 returned MCL1 BIM primary inactive, Mcl1-Noxa inh 66, Mcl1 Bid PPI inactive, eIF4E 4G PPI inactive and 14-3-3 Bad inh inactive.
Screening CCCCn1c(NC(=O)c2ccc(F)cc2)c(C#N)c2nc3ccccc3nc21 returned MCL1 BIM primary inactive.
Screening CCC(=O)OCCNc1cc(Sc2nc3ccccc3[nH]2)c2nonc2c1[N+](=O)[O-] returned MCL1 BIM primary inactive, Mcl1-Noxa inh 57, Mcl1 Bid PPI inactive, Mcl-1 Bim block inactive, eIF4E 4G PPI inactive and 14-3-3 Bad inh inactive.
`CCN(CC)CCNC(=O)CCCCn1c(=S)[nH]c2c([nH]c3ccc(OC)cc32)c1=O` gave MCL1 BIM primary inactive, Mcl1-Noxa inh 61.1, Mcl1 Bid PPI inactive, Mcl-1 Bim block inactive, eIF4E 4G PPI 47.0 and 14-3-3 Bad inh inactive.
`COc1ccc(-c2cc(C(=O)Nc3ccc(F)cc3F)no2)cc1` gave MCL1 BIM primary inactive.
For Nc1ccccc1Nc1ccc([N+](=O)[O-])cc1[N+](=O)[O-] the results were MCL1 BIM primary inactive, Mcl1-Noxa inh inactive, Mcl1 Bid PPI inactive, Mcl-1 Bim block inactive, eIF4E 4G PPI inactive and 14-3-3 Bad inh inactive.
For ONC(=Nc1ccccc1Cl)c1c(F)cccc1F the results were MCL1 BIM primary inactive.
For O=S(=O)(c1ccccc1)N1CCN(Cc2cccc(Cl)c2)CC1 the results were MCL1 BIM primary inactive, Mcl1-Noxa inh inactive, Mcl1 Bid PPI inactive, Mcl-1 Bim block inactive, eIF4E 4G PPI inactive and 14-3-3 Bad inh 72.
`C#CCOCCOCCOCCNc1nc(N2CCN(C(=O)[C@H](Cc3cc4ccccc4[nH]3)n3cc([C@@H](N)C(C)CC)nn3)CC2)nc(N2CCN(C(=O)[C@H](Cc3cc4ccccc4[nH]3)n3cc([C@@H](N)Cc4ccc(O)cc4)nn3)CC2)n1` (some centres not stated) gave MCL1 BIM primary inactive, Mcl1-Noxa inh 61.2, Mcl1 Bid PPI 85.4, Mcl-1 Bim block inactive, eIF4E 4G PPI inactive and 14-3-3 Bad inh inactive.
Clc1cncc(Cl)c1NNc1c2ccccc2nc2ccccc12 was read as MCL1 BIM primary inactive, Mcl1-Noxa inh 57.6, Mcl1 Bid PPI inactive, Mcl-1 Bim block inactive, eIF4E 4G PPI inactive and 14-3-3 Bad inh inactive.
Screening O=c1c2cc(Cl)ccc2nc(-c2ccccc2Cl)n1O returned MCL1 BIM primary inactive, Mcl1-Noxa inh inactive, Mcl1 Bid PPI 88, Mcl-1 Bim block inactive, eIF4E 4G PPI inactive and 14-3-3 Bad inh inactive.
CC1CCc2sc(C(=O)NCC(C)(C)N3CCOCC3)cc2C1 (configuration not stated) was read as MCL1 BIM primary inactive.
`CCOc1ccc(N)c(SSc2cc(OCC)ccc2N)c1` gave MCL1 BIM primary inactive.
For FC(F)(F)c1ccncc1-c1nnnn1-c1ccc(Cl)cc1 the results were MCL1 BIM primary inactive, Mcl1-Noxa inh inactive, Mcl1 Bid PPI 69, eIF4E 4G PPI inactive and 14-3-3 Bad inh inactive.
Cc1cc(C)n(Cc2ccc(C(=O)O)cc2)n1 was read as MCL1 BIM primary inactive, Mcl1-Noxa inh inactive, Mcl1 Bid PPI inactive, Mcl-1 Bim block inactive, eIF4E 4G PPI inactive and 14-3-3 Bad inh inactive.
`Cc1cc(=O)oc2cc(OCC(=O)N3CCC(C(N)=O)CC3)ccc12` gave MCL1 BIM primary inactive.
